Records with an inconclusive call do not appear. Values without a mark were called inactive. Calls of active or inactive are those of the source. The call rests on the fitted dose curve; tested in HEK293 reporter line.
Assay: qHTS for Inhibitors of the Functional Ribonucleoprotein Complex (vRNP) of Lymphocytic Choriomeningitis Arenaviruses (LCMV): Viability assay - alamar blue signal for LCMV Primary Screen (AID 1347085); further: nearly all actives have a fitted effect of over 80% in size
Details: alamar blue viability counter-screen, LCMV vRNP screen cells; series mostly up to 57.5 µM; activity change, negative = lower viability: at the top concentration
For `COc1c(O)cc2c(c1O)[C@@H]1O[C@H](CO)[C@@H](O)[C@H](O)[C@H]1OC2=O`, the “activity change, negative = lower viability” value was 10.5%. In the case of `COc1cc([C@H]2Oc3cc([C@H]4Oc5cc(O)cc(O)c5C(=O)[C@H]4O)ccc3O[C@H]2CO)ccc1O`, the “activity change, negative = lower viability” value is reported as 23.1%. In the case of `OC[C@H]1O[C@@H](Oc2cc(O)cc(C=Cc3ccc(O)cc3)c2)[C@H](O)[C@@H](O)[C@H]1O`, the “activity change, negative = lower viability” value is reported as -16.6%. For `CN(C)CCOc1ccc(-c2nc(-c3ccc4c(c3)CCC4=NO)c(-c3ccncc3)[nH]2)cc1`, the “activity change, negative = lower viability” value was -2.58%. With `CC1(C)S[C@H]2[C@H](NC(=O)[C@@H](N)c3ccc(O)cc3)C(=O)N2[C@@H]1C(=O)O` the “activity change, negative = lower viability” value was 4.66%. For `O=C(NNC(=O)c1ccc(CNS(=O)(=O)c2ccc(F)c(Cl)c2)cc1)c1ccccc1`, the “activity change, negative = lower viability” value was -0.961%. In the case of `CNC[C@@H](O)[C@@H](O)[C@H](O)[C@H](O)CO`, the “activity change, negative = lower viability” value is reported as -1.25%. With `CC(C)(O)[C@H]1CC[C@@](C)([C@H]2[C@@H](O)C[C@@]3(C)[C@@H]4C[C@H](O[C@@H]5O[C@H](CO)[C@@H](O)[C@H](O)[C@@H]5O)[C@H]5C(C)(C)[C@@H](O[C@@H]6OC[C@@H](O)[C@H](O)[C@@H]6O)CC[C@@]56C[C@@]46CC[C@]23C)O1` the “activity change, negative = lower viability” value was -6.4%. For `CC(C)(Cc1ccc2ccccc2c1)NC[C@@H](O)COc1cccc(Cl)c1C#N`, the “activity change, negative = lower viability” value was -1.32%. With `CN(C)c1nc(Cc2ccc(NC(=O)c3ccc(C(F)(F)F)cc3)cc2)nc(N(C)C)c1CC(=O)O` the “activity change, negative = lower viability” value was 1.37%. With `CC(=O)O[C@]1(C(C)=O)CC[C@H]2[C@@H]3C=C(C)C4=CC(=O)CC[C@]4(C)[C@@H]3CC[C@@]21C` the “activity change, negative = lower viability” value was -0.551%. Work on `CC(C)(C)[C@H](NC(=O)c1ccc(N)c(Cl)c1)C(=O)N1CCC[C@@H]1C(=O)N[C@H](C#N)CC(=O)O` yielded an activity change, negative = lower viability of 8.73% [at 5.82 µM]. In the case of `CC1(C)[C@H]2CC[C@]3(C)[C@@H](C(=O)C=C4[C@@H]5C[C@@](C)(C(=O)O)CC[C@]5(C)CC[C@]43C)[C@@]2(C)CC[C@@H]1O`, the “activity change, negative = lower viability” value is reported as 3.4%. With `O=C(NCc1ccccc1)[C@H](Cc1ccccc1)NC(=O)[C@@H]1O[C@@H]1C(=O)NCCc1ccc(O)cc1` the “activity change, negative = lower viability” value was -16.4%. With `COC1CCC(C(=O)c2ccc3nc4c(cc3c2)CCCO4)CC1` (centres undefined) the “activity change, negative = lower viability” value was -7.73%. In the case of `NC1CCC(Nc2nc(Nc3ccc(C(=O)N4CCCCC4)cc3)c3ncn(-c4cccc(F)c4)c3n2)CC1` (centres undefined), the “activity change, negative = lower viability” value is reported as -6.63%. For `Clc1cccc(-n2nnnc2NCc2ccccc2Oc2ccccn2)c1Cl`, the “activity change, negative = lower viability” value was 11.5%. In the case of `COc1cc(/C=C/C(=O)OC2CC3CCC2(C)C3(C)C)ccc1O` (centres undefined), the “activity change, negative = lower viability” value is reported as 15.3%. With `C=CC1=C(C(=O)O)N2C(=O)[C@@H](NC(=O)C(=NO)c3csc(N)n3)[C@H]2SC1` the “activity change, negative = lower viability” value was 2.89%. With `CCNC(=O)Nc1ccc(Oc2ncnc(N)c2C=NOC)cc1Cl` the “activity change, negative = lower viability” value was 4.37%. With `O=C(O)[C@H](CC(=O)N1C[C@@H]2CCCC[C@H]2C1)Cc1ccccc1` the “activity change, negative = lower viability” value was -2.18%. For `CC1C(=O)OC2C(O)C34C5CC(C(C)(C)C)C36C(OC(=O)C6O)OC4(C(=O)O5)C12O` (centres undefined), the “activity change, negative = lower viability” value was -8.3%. In the case of `CCOC(=O)N1CCN([N+]([O-])=NOc2cc(ON=[N+]([O-])N3CCN(C(=O)OCC)CC3)c([N+](=O)[O-])cc2[N+](=O)[O-])CC1`, the “activity change, negative = lower viability” value is reported as 5.64%. In the case of `CCOC(=O)O[C@]1(C(=O)OCCl)CC[C@@H]2[C@H]3CCC4=CC(=O)C=C[C@]4(C)[C@@H]3[C@@H](O)C[C@@]21C`, the “activity change, negative = lower viability” value is reported as -5.01%. In the case of `O=C1Nc2ccc(I)cc2C1=Cc1cc(Br)c(O)c(Br)c1`, the “activity change, negative = lower viability” value is reported as -14.5%. For `O=C(C[C@@H]1CC=CCCC(=O)O[C@H](c2ccccc2)CNC1=O)NCc1ccc(Cl)cc1`, the “activity change, negative = lower viability” value was 13.7%. For `CON=C(C(=O)N[C@@H]1C(=O)N2C(C(=O)OCOC(=O)C(C)(C)C)=C(C=Cc3scnc3C)CS[C@H]12)c1csc(N)n1`, the “activity change, negative = lower viability” value was 0.77%. With `C=CC[N+]1([C@H]2C[C@H]3[C@@H]4CC[C@H]5C[C@H](O)[C@@H](N6CCOCC6)C[C@]5(C)[C@@H]4CC[C@]3(C)[C@H]2OC(C)=O)CCCC1` the “activity change, negative = lower viability” value was -6.53%. In the case of `C=C[C@@H]1CN2CCC1C[C@@H]2C(O)c1ccnc2ccc(OC)cc12` (some centres undefined), the “activity change, negative = lower viability” value is reported as 0.465%. With `O=C(CS(=O)Cc1ccco1)NCC=CCOc1cc(CN2CCCCC2)ccn1` (centres undefined) the “activity change, negative = lower viability” value was 4.87%. With `CC(=O)C1=C(O)C=C2Oc3c(C(C)=O)c(O)c(C)c(O)c3C2(C)C1=O` (centres undefined) the “activity change, negative = lower viability” value was -3.97%. For `COc1ccc(-c2coc3cc(O)ccc3c2=O)cc1`, the Potency was “inactive”. For `NC(=O)NN=Cc1ccc([N+](=O)[O-])o1`, the “activity change, negative = lower viability” value was -2.83%. With `CC(=O)N[C@@H]1[C@H](O[C@@H]2c3ccc(c(Cl)c3)Oc3cc4cc(c3O[C@H]3O[C@H](CO)[C@@H](O)[C@H](O)[C@H]3NC(=O)CCCCCCCC(C)C)Oc3ccc(cc3Cl)C[C@H]3NC(=O)[C@H](N)c5ccc(O)c(c5)Oc5cc(O)cc(c5)[C@H](NC3=O)C(=O)N[C@H]4C(=O)N[C@H]3C(=O)N[C@@H]2C(=O)N[C@@H](C(=O)O)c2cc(O)cc(O[C@H]4O[C@H](CO)[C@@H](O)[C@H](O)[C@H]4O)c2-c2cc3ccc2O)O[C@H](CO)[C@@H](O)[C@@H]1O` the “activity change, negative = lower viability” value was -0.104%.
On the % scale 0 is the no-effect control and ±100 the full control effect.
